Results as given in the supplement of paper PMC10849652.
About 7,900 targets were measured; listed, in parts, are those with a hit and a random draw of the rest. About 0.6% of all pairs of compound and target were hits. Unmarked numbers belong to inactive results.

Experiments:
Test in all cases: log2 fold change, soluble protein after heating vs DMSO (PISA); higher = thermal stabilisation; K562 cells, 10 uM, 30 min; active = over 0.2 and 3.5 SD of the protein, either way, in both replicates (recomputed)
erlotinib = compound: C#Cc1cccc(Nc2ncnc3cc(OCCOC)c(OCCOC)cc23)c1 [erlotinib]
Procedure, shortened: (§1)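 K562 cells (2×10^6 cells/mL) were treated with 10 μM compound for 30 min, and aliquots were heated for 3 min over 48°C-58°C. Pooled aliquots were extracted in PBS with 0.5% NP-40 at 4°C, and the supernatant after 21,000xg for 90 min was measured by TMTpro 16plex LC-MS/MS with channel sums equalised. Reported thermal stability, relative to control samples and from duplicates, is a log2 fold change.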

[1] = compound: C/C(=N\NC(=O)C1=CC(=CC=C1)S(=O)(=O)N2CCOCC2)/C3=C(C=CC(=C3)Cl)O
Procedure, shortened: as §1

[2] = compound: C1=CC(=C(C=C1Cl)C2=NC3=NC=CN=C3C(=N2)NC4=CC=NC=C4)F
Procedure, shortened: as §1

[3] = compound: C1=CC(=CC=C1C2=NC3=C(N2)C=C(C=C3)C(=O)N)OC4=CC=C(C=C4)Cl
Procedure, shortened: as §1

[4] = compound: C1=CC2=C(C=CC(=C2)/C=C\3/C(=O)NC(=NCC4=CC=CS4)S3)N=C1
Procedure, shortened: as §1

[5] = compound: C1=CC2=NC=CN=C2C=C1/C=C/3\C(=O)NC(=O)S3
Procedure, shortened: as §1

[6] = compound: C1=CC=C(C=C1)C2=NC(=C(N2)C3=CC=NC=C3)C4=CC(=C(C=C4)Cl)O
Procedure, shortened: as §1

[7] = compound: C1=CC=C2C(=C1)C3=NNC4=CC=CC(=C43)C2=O
Procedure, shortened: as §1

[8] = compound: C1CCN(C1)C(=O)NC2=CC=CC(=C2)NC3=NC=C(C(=N3)NCCC4=CN=CN4)Br
Procedure, shortened: as §1

[9] = compound: C1CN(CCC1(CC2=CC=C(C=C2)Cl)N)C3=NC=NC4=C3C=CN4
Procedure, shortened: as §1

IRAK-1-4 Inhibitor I = compound: C1COCCN1CCN2C3=CC=CC=C3N=C2NC(=O)C4=CC(=CC=C4)[N+](=O)[O-] [IRAK-1-4 Inhibitor I]
Procedure, shortened: as §1

ibrutinib = compound: C=CC(=O)N1CCC[C@@H](n2nc(-c3ccc(Oc4ccccc4)cc3)c3c(N)ncnc32)C1 [ibrutinib]
Procedure, shortened: as §1

[10] = compound: CC(=O)c1cnc2ccc(-c3cc(Cl)c(O)c(Cl)c3)nc2c1N[C@H]1CC[C@H](CN(C)C)CC1
Procedure, shortened: as §1

ralimetinib = compound: CC(C)(C)Cn1c(N)nc2ccc(-c3[nH]c(C(C)(C)C)nc3-c3ccc(F)cc3)nc21 [ralimetinib]
Procedure, shortened: as §1

[11] = compound: CC(C)(O)CC(=O)NCCn1ccc2ncnc(Nc3ccc(Oc4cccc(C(F)(F)F)c4)c(Cl)c3)c21
Procedure, shortened: as §1

[12] = compound: CC(C)C1=C2N=C(C=C(N2N=C1)NCC3=CC=CC=C3)NCCCCCCN
Procedure, shortened: as §1

[13] = compound: CC(C)C[C@@H](C=O)NC(=O)[C@H](CC(C)C)NC(=O)[C@H](CC(C)C)NC(=O)OCc1ccccc1
Procedure, shortened: as §1

pinometostat = compound: CC(C)N(C[C@H]1O[C@@H](n2cnc3c(N)ncnc32)[C@H](O)[C@@H]1O)[C@H]1C[C@@H](CCc2nc3cc(C(C)(C)C)ccc3[nH]2)C1 [pinometostat]
Procedure, shortened: as §1

[14] = compound: CC1=C(C(CC(=O)N1)C2=CC=C(C=C2)C(F)(F)F)C(=O)NC3=C(C=C4C(=C3)C=NN4)F
Procedure, shortened: as §1

[15] = compound: CC1=C(C2=C(C=C1)C(=O)C3=CC=CC=C3N2CCCN)C
Procedure, shortened: as §1

Chain of UniProt Q8TAP8 (Q8TAP8 whole entry, looked up): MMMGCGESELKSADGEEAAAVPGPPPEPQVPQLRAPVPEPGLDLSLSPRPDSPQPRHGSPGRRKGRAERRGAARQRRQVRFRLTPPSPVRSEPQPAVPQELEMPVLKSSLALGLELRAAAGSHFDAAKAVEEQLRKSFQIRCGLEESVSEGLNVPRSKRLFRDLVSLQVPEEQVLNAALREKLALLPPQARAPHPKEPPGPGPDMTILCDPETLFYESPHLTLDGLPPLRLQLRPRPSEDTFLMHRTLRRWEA
Chain of UniProt Q16512 (Q16512 whole entry, looked up): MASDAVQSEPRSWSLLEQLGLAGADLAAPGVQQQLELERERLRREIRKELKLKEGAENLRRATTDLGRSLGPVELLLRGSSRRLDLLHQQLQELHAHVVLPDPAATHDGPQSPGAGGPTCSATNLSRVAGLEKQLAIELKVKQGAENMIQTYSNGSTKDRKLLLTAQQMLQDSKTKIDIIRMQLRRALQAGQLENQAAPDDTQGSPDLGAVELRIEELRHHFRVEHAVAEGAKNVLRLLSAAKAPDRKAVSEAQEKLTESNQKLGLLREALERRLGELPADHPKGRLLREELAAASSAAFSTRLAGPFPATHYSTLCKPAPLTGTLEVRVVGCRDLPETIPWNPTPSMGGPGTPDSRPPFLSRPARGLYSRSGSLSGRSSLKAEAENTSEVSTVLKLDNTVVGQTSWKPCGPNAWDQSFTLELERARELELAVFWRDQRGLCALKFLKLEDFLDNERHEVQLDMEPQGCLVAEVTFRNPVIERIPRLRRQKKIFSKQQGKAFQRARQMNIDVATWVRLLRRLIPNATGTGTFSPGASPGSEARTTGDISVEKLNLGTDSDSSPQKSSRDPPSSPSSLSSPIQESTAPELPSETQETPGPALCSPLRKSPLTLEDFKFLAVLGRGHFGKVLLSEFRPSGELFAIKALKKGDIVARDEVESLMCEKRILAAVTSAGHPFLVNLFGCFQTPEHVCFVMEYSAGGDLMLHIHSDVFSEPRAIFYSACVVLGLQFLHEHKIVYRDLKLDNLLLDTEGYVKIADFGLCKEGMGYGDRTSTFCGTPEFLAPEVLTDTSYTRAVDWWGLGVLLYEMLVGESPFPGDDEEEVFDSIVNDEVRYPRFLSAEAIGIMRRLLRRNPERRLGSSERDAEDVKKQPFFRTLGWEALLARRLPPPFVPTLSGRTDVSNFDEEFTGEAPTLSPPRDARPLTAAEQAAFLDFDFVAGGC
Chain of UniProt Q96PU8 (Q96PU8 whole entry, looked up): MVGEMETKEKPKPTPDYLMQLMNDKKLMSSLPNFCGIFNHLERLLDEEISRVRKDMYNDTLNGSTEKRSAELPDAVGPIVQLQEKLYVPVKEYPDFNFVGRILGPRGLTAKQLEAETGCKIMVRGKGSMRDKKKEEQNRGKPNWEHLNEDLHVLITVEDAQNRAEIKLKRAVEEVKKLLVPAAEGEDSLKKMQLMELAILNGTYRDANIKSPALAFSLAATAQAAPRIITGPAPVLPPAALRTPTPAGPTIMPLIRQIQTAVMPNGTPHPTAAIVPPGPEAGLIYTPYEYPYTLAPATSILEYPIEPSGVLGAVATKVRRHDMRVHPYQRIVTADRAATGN
Chain of UniProt P11216 (P11216 whole entry, looked up): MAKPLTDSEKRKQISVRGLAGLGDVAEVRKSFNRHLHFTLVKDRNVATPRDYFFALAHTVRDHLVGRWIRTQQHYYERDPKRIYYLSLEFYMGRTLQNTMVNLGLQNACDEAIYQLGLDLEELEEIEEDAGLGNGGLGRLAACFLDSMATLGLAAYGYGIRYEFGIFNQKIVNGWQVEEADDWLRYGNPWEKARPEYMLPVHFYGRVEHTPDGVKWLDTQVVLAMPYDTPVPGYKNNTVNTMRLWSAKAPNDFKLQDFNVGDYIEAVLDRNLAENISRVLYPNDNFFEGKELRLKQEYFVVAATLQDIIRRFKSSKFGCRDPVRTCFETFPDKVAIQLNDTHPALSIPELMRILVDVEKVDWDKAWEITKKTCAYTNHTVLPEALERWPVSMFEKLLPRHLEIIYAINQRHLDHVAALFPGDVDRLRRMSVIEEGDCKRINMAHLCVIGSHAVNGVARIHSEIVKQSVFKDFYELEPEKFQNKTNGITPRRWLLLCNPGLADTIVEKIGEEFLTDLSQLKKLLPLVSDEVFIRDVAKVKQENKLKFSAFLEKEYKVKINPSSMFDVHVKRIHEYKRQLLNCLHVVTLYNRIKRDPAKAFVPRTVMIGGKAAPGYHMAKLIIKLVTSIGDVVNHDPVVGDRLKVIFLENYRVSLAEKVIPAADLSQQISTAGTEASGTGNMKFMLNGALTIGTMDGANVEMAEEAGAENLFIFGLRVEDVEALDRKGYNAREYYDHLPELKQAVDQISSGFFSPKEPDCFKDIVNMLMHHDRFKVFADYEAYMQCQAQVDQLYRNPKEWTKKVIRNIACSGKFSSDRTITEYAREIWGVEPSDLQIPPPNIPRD
Chain of UniProt P40425 (P40425 whole entry, looked up): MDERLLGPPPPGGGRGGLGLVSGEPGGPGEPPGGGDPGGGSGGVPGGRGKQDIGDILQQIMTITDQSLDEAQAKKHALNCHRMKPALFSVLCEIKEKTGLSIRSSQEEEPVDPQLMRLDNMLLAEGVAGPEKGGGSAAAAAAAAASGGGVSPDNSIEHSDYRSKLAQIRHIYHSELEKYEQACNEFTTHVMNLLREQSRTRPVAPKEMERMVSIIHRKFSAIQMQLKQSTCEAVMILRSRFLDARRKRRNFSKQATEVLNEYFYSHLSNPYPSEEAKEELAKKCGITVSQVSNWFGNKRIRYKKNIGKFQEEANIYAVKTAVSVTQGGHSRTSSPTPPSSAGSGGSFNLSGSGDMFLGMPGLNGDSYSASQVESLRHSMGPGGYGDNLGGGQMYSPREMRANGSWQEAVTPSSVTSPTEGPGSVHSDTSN
Chain of UniProt Q15121 (Q15121 whole entry, looked up): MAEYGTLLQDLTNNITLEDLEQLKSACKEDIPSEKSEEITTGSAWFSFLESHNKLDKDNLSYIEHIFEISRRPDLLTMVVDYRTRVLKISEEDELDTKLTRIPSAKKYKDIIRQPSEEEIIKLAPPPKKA
Chain of UniProt Q9NVM4 (Q9NVM4 whole entry, looked up): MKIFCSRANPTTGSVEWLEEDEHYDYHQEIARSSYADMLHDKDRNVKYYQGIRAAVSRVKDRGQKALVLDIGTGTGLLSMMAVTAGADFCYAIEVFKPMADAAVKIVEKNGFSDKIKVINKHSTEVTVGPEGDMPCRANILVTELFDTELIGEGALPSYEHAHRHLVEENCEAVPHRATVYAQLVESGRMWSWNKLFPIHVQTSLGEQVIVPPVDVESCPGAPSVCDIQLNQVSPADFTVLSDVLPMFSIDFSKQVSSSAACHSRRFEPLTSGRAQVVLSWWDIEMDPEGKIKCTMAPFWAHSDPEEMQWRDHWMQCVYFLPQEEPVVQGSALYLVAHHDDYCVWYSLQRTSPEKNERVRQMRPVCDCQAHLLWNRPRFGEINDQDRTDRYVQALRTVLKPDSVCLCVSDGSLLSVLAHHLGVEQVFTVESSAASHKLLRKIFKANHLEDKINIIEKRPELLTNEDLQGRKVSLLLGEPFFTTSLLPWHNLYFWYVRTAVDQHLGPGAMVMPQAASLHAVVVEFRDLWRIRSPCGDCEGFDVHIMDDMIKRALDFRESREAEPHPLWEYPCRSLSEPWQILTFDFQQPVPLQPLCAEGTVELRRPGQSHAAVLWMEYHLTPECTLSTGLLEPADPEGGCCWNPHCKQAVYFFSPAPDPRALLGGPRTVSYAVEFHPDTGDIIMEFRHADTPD
Chain of UniProt Q15004 (Q15004 whole entry, looked up): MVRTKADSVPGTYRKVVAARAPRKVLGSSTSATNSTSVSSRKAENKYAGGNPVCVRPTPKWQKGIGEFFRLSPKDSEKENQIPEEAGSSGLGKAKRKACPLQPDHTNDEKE
Chain of UniProt Q9BRX2 (Q9BRX2 whole entry, looked up): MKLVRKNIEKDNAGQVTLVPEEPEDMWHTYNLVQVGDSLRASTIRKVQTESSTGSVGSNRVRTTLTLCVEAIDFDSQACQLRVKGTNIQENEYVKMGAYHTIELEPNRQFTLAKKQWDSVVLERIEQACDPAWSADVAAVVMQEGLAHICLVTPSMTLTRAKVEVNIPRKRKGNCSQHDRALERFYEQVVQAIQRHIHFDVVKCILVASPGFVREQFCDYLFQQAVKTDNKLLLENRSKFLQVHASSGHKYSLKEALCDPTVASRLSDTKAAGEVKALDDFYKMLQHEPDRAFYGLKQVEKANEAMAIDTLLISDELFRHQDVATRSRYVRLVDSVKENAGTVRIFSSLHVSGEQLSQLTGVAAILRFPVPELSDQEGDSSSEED
Chain of UniProt P62191 (P62191 whole entry, looked up): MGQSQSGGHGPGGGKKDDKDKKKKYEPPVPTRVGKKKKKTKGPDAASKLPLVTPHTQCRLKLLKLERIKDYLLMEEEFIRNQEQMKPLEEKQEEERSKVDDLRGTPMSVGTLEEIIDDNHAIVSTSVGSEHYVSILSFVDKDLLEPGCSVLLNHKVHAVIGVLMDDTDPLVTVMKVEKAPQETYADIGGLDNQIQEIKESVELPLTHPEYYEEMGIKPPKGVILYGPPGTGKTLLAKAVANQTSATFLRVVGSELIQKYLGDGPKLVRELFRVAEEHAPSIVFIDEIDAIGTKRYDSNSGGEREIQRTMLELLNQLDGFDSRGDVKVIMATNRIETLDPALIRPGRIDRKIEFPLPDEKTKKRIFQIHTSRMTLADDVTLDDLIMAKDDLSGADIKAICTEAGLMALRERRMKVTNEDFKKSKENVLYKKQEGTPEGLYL
Chain of UniProt O43741 (O43741 whole entry, looked up): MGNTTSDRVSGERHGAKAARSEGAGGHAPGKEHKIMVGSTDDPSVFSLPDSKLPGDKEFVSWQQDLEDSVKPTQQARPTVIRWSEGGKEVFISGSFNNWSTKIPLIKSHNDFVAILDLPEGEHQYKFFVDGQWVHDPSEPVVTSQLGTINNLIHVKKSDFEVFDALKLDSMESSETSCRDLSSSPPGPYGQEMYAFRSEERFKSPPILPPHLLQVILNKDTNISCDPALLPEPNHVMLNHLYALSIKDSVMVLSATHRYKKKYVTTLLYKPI
Chain of UniProt Q9Y2Y1 (Q9Y2Y1 whole entry, looked up): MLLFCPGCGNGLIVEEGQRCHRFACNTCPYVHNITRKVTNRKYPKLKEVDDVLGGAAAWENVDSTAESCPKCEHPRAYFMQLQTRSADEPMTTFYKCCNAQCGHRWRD

Target	log2 fold change (erlotinib)	log2 fold change [1]	log2 fold change [2]	log2 fold change [3]	log2 fold change [4]	log2 fold change [5]	log2 fold change [6]	log2 fold change [7]	log2 fold change [8]	log2 fold change [9]	log2 fold change (IRAK-1-4 Inhibitor I)	log2 fold change (ibrutinib)	log2 fold change [10]	log2 fold change (ralimetinib)	log2 fold change [11]	log2 fold change [12]	log2 fold change [13]	log2 fold change (pinometostat)	log2 fold change [14]	log2 fold change [15]
PRKAB2 (UniProt O43741)	-0.054	0.29	0.103	0.032	-0.022	-0.115	0.203	0.144	-0.218	0.064	0.003	0.054	-0.115	0.223	-0.117	-0.028	-0.175	-0.065	0.032	-0.053
PCLAF (UniProt Q15004)	0.073	-0.017	-0.066	0.016	-0.039	0.033	-0.105	-0.13	-0.036	0.032	0.055	0.034	-0.061	-0.012	0.036	0.184	0.278 (active)	-0.012	0.139	-0.088
POLR3K (UniProt Q9Y2Y1)	-0.082	0.005	-0.005	0.007	-0.057	-0.038	-0.235 (active)	-0.056	-0.006	0.031	0.026	0.044	-0.013	-0.084	-0.07	0.124	0.089	0.043	0.032	-0.039
PRMT7 (UniProt Q9NVM4)	0.093	0.132	0.064	-0.017	0.142	0.018	-0.109	-0.039	0.031	-0.031	0.044	-0.061	-0.004	-0.005	0.048	-0.329 (active)	-0.033	0.074	-0.022	-0.065
PRIM2 (UniProt P49643)	0.004	0.038	0.018	0.015	0.061	0.009	0.035	0.035	-0.023	-0.071	-0.043	-0.04	-0.065	-0.058	-0.265	-0.213	0.074	0.005	0	0.059
QKI (UniProt Q96PU8)	-0.011	0.051	-0.008	0.003	0.028	0.007	-0.002	-0.032	-0.025	-0.007	-0.034	-0.004	-0.113	0.007	0.019	-0.221	-0.005	-0.026	0.046	-0.043
PPP1R35 (UniProt Q8TAP8)	0.137	-0.064	-0.038	0.029	0.01	0.034	0.021	-0.031	0.009	0.001	-0.055	-0.057	-0.069	-0.007	-0.026	-0.049	0.036	-0.021	0.049	-0.049
PELO (UniProt Q9BRX2)	0.153	0.017	-0.108	0.074	0.105	-0.104	0.079	0.021	-0.097	-0.058	-0.073	0.071	-0.106	0.122	-0.128	-0.361 (active)	0.058	0.201	0.019	0.088
PKN1 isoform 2 (UniProt Q16512)	0.018	0.088	0.064	0.055	0.059	0	0.011	0	-0.061	-0.326 (active)	-0.014	-0.018	-1.2 (active)	0.006	-0.09	-0.038	0.002	0.057	-0.002	0.047
PYGB (UniProt P11216)	-0.047	-0.022	-0.003	0.087	0.11	0.008	-0.011	0.039	0.009	-0.028	-0.029	0.037	-0.246 (active)	-0.025	0.025	0.01	0.005	0.011	0.055	0.087
PPIL4 (UniProt Q8WUA2)	0.011	0.056	-0.049	0.043	-0.023	0	0.04	-0.009	-0.06	-0.044	-0.102	0.013	-0.27 (active)	0.101	0.04	-0.114	-0.065	0.055	0.002	0.066
PSMC1 (UniProt P62191)	-0.093	-0.063	-0.034	0.037	-0.027	-0.028	-0.017	0.029	0.012	-0.004	-0.053	-0.024	0.056	0.018	0.002	0.04	-0.212 (active)	0.032	0.031	-0.007
PEA15 isoform 2 (UniProt Q15121)	0.001	0.042	0.056	0.026	-0.014	0.055	-0.006	0.072	0.016	-0.064	0.025	-0.024	0.054	0.007	-0.079	-0.045	-0.046	-0.004	0.007	0.038
PBX2 (UniProt P40425)	0.111	0.076	0.055	0.007	0.009	-0.039	0.091	-0.098	-0.036	-0.269	-0.078	0.023	-0.122	0.04	-0.145	-0.184	0.078	-0.058	0.131	-0.005
PRPF38B (UniProt Q5VTL8)	-0.016	0.022	-0.049	0.082	-0.184	-0.085	-0.027	-0.146	-0.018	-0.054	-0.158	-0.005	-0.646 (active)	-0.025	0.045	-0.06	0.03	-0.029	-0.007	0.159
